# Test results published in PMC5540273 (PLoS ONE, 2017).
# Values joined by “and” are separate entries in the source; they are usually repeats but may differ in a detail not shown here. Equal entries are not always repeated. Where two headings read alike, the source gives them in different places.
# Legend:
# CAMKK1 = conditions: concentration: 1 μM, replicates: in singlicate; n = 1
# CAMKK2 = conditions: concentration: 1 μM, replicates: in singlicate; n = 1
# CASK = conditions: concentration: 1 μM, replicates: in singlicate, n = 1
# CDC2L1 = test system: T1, CDC2L1; conditions: concentration: 1 μM, replicates: in singlicate, n = 1
# T1 construct: gene CDK11B
# CDC2L2 = conditions: concentration: 1 μM, replicates: in singlicate, n = 1
# CDC2L5 = test system: T2, CDC2L5; conditions: concentration: 1 μM, replicates: in singlicate, n = 1
# T2 construct: gene CDK13
# CDK11 = test system: T3, CDK11; conditions: concentration: 1 μM, replicates: in singlicate, n = 1
# T3 construct: gene CDK19
# CDK2 = conditions: concentration: 1 μM, replicates: in singlicate; n = 1
# CDK3 = conditions: concentration: 1 μM, replicates: in singlicate; n = 1
# CDK4-cyclinD1 = conditions: concentration: 1 μM, replicates: in singlicate, n = 1
# CDK4-cyclinD3 = conditions: concentration: 1 μM, replicates: in singlicate; n = 1
# CDK4 = conditions: concentration: 1 μM, replicates: in singlicate, n = 1
# CDK5 = conditions: concentration: 1 μM, replicates: in singlicate; n = 1
# CDK7 = conditions: concentration: 1 μM, replicates: in singlicate, n = 1
# CDK8 = conditions: concentration: 1 μM, replicates: in singlicate, n = 1
# CDK9 = conditions: concentration: 1 μM, replicates: in singlicate; n = 1
# CDKL1 = conditions: concentration: 1 μM, replicates: in singlicate, n = 1
# CDKL2 = conditions: concentration: 1 μM, replicates: in singlicate, n = 1
# CDKL3 = conditions: concentration: 1 μM, replicates: in singlicate, n = 1
# CDKL5 = conditions: concentration: 1 μM, replicates: in singlicate; n = 1
# 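Note: KINOMEscan kinase panel screen.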
structure (smiles),measurement,setting,value
c1ccc(-c2n[nH]cc2-c2ccnc3ccccc23)nc1 [GW271431],%Inh,CAMKK1,17%
same,%Inh,CAMKK2,30%
same,%Inh,CASK,0%
same,%Inh,CDC2L1,0%
same,%Inh,CDC2L2,24%
same,%Inh,CDC2L5,0%
same,%Inh,CDK11,34%
same,%Inh,CDK2,0%
same,%Inh,CDK3,0%
same,%Inh,CDK4-cyclinD1,0%
same,%Inh,CDK4-cyclinD3,0%
same,%Inh,CDK4,0%
same,%Inh,CDK5,0%
same,%Inh,CDK7,0%
same,%Inh,CDK8,5%
same,%Inh,CDK9,0%
same,%Inh,CDKL1,7%
same,%Inh,CDKL2,5%
same,%Inh,CDKL3,0%
same,%Inh,CDKL5,6%
COc1cc2c(cc1OCCN1CCN(C)CC1)ncc1c3ccc(C#N)cc3[nH]c21,%Inh,CAMKK1,86%
same,%Inh,CAMKK2,70%
same,%Inh,CASK,8%
same,%Inh,CDC2L1,7%
same,%Inh,CDC2L2,7%
same,%Inh,CDC2L5,0%
same,%Inh,CDK11,0%
same,%Inh,CDK2,2%
same,%Inh,CDK3,0%
same,%Inh,CDK4-cyclinD1,0%
same,%Inh,CDK4-cyclinD3,0%
same,%Inh,CDK4,0%
same,%Inh,CDK5,9%
same,%Inh,CDK7,99.7%
same,%Inh,CDK8,3%
same,%Inh,CDK9,14%
same,%Inh,CDKL1,32%
same,%Inh,CDKL2,6%
same,%Inh,CDKL3,0%
same,%Inh,CDKL5,0%
O=C(NCCCN1CCOCC1)c1cccc(Nc2nccc(Nc3ccc(Oc4ccccc4)cc3)n2)c1 [GW663929],%Inh,CAMKK1,0%
same,%Inh,CAMKK2,7%
same,%Inh,CASK,7%
same,%Inh,CDC2L1,10%
same,%Inh,CDC2L2,26%
same,%Inh,CDC2L5,0%
same,%Inh,CDK11,15%
same,%Inh,CDK2,0%
same,%Inh,CDK3,0%
same,%Inh,CDK4-cyclinD1,6%
same,%Inh,CDK4-cyclinD3,0%
same,%Inh,CDK4,16%
same,%Inh,CDK5,0%
same,%Inh,CDK7,20%
same,%Inh,CDK8,34%
same,%Inh,CDK9,19%
same,%Inh,CDKL1,5%
same,%Inh,CDKL2,28%
same,%Inh,CDKL3,0%
same,%Inh,CDKL5,0%
CCc1nc(-c2cccc(C)c2)c(-c2ccnc(NCc3ccccc3)c2)s1,%Inh,CAMKK1,3%
same,%Inh,CAMKK2,12%
same,%Inh,CASK,16%
same,%Inh,CDC2L1,0%
same,%Inh,CDC2L2,5%
same,%Inh,CDC2L5,11%
same,%Inh,CDK11,0%
same,%Inh,CDK2,0%
same,%Inh,CDK3,9%
same,%Inh,CDK4-cyclinD1,0%
same,%Inh,CDK4-cyclinD3,0%
same,%Inh,CDK4,0%
same,%Inh,CDK5,0%
same,%Inh,CDK7,0%
same,%Inh,CDK8,0%
same,%Inh,CDK9,1%
same,%Inh,CDKL1,13%
same,%Inh,CDKL2,0%
same,%Inh,CDKL3,2%
same,%Inh,CDKL5,0%
Cl.Cl.Cl.Fc1ccc(-c2ncn(C3CCNCC3)c2-c2ccnc(Nc3ccccc3)n2)cc1 [SB-238039],%Inh,CAMKK1,0%
same,%Inh,CAMKK2,0%
same,%Inh,CASK; 1 µM,16% and 0%
same,%Inh,CDC2L1; 1 µM,99.4% and 98.5%
same,%Inh,CDC2L2; 1 µM,99.8% and 98.2%
same,%Inh,CDC2L5; 1 µM,32% and 16%
same,%Inh,CDK11; 1 µM,0% and 2%
same,%Inh,CDK2,0%
same,%Inh,CDK3,0%
same,%Inh,CDK4-cyclinD1; 1 µM,0% and 15%
same,%Inh,CDK4-cyclinD3,0%
same,%Inh,CDK4; 1 µM,18% and 19%
same,%Inh,CDK5,0%
same,%Inh,CDK7; 1 µM,19% and 33%
same,%Inh,CDK8; 1 µM,49% and 19%
same,%Inh,CDK9,0%
same,%Inh,CDKL1; 1 µM,34% and 37%
same,%Inh,CDKL2; 1 µM,0% and 29%
same,%Inh,CDKL3; 1 µM,5% and 15%
same,%Inh,CDKL5,0%
Cc1cn2c(=O)cc(N3CCOCC3)nc2n1Cc1cccc(Cl)c1Cl [GSK2334006],%Inh,CAMKK1,30%
same,%Inh,CAMKK2,32%
same,%Inh,CASK,20%
same,%Inh,CDC2L1,0%
same,%Inh,CDC2L2,6%
same,%Inh,CDC2L5,0%
same,%Inh,CDK11,11%
same,%Inh,CDK2,17%
same,%Inh,CDK3,25%
same,%Inh,CDK4-cyclinD1,0%
same,%Inh,CDK4-cyclinD3,0%
same,%Inh,CDK4,3%
same,%Inh,CDK5,2%
same,%Inh,CDK7,0%
same,%Inh,CDK8,15%
same,%Inh,CDK9,0%
same,%Inh,CDKL1,0%
same,%Inh,CDKL2,3%
same,%Inh,CDKL3,0%
same,%Inh,CDKL5,2%
NCC(NC(=O)c1cc(-c2cn[nH]c2)c(-c2ccnc3[nH]ccc23)s1)c1ccccc1.O=C(O)C(F)(F)F.O=C(O)C(F)(F)F (stereo not shown) [GSK1325775],%Inh,CAMKK1,76%
same,%Inh,CAMKK2,67%
same,%Inh,CASK,23%
same,%Inh,CDC2L1,0%
same,%Inh,CDC2L2,11%
same,%Inh,CDC2L5,32%
same,%Inh,CDK11,34%
same,%Inh,CDK2,0%
same,%Inh,CDK3,0%
same,%Inh,CDK4-cyclinD1,48%
same,%Inh,CDK4-cyclinD3,41%
same,%Inh,CDK4,0%
same,%Inh,CDK5,0%
same,%Inh,CDK7,93.7%
same,%Inh,CDK8,33%
same,%Inh,CDK9,64%
same,%Inh,CDKL1,34%
same,%Inh,CDKL2,53%
same,%Inh,CDKL3,68%
same,%Inh,CDKL5,48%
Fc1ccc(-c2ncn(CCCN3CCOCC3)c2-c2ccccn2)cc1 [SB-211742],%Inh,CAMKK1,16%
same,%Inh,CAMKK2,19%
same,%Inh,CASK,0%
same,%Inh,CDC2L1,1%
same,%Inh,CDC2L2,0%
same,%Inh,CDC2L5,21%
same,%Inh,CDK11,0%
same,%Inh,CDK2,0%
same,%Inh,CDK3,43%
same,%Inh,CDK4-cyclinD1,22%
same,%Inh,CDK4-cyclinD3,0%
same,%Inh,CDK4,0%
same,%Inh,CDK5,0%
same,%Inh,CDK7,0%
same,%Inh,CDK8,29%
same,%Inh,CDK9,0%
same,%Inh,CDKL1,40%
same,%Inh,CDKL2,49%
same,%Inh,CDKL3,4%
same,%Inh,CDKL5,5%
COc1ccc(S(=O)(=O)NC2CCN(c3cc(C)nc(Nc4cccc(C#N)c4)n3)CC2)cc1.O=C(O)C(F)(F)F [GSK1653539],%Inh,CAMKK1,2%
same,%Inh,CAMKK2,16%
same,%Inh,CASK,0%
same,%Inh,CDC2L1,0%
same,%Inh,CDC2L2,37%
same,%Inh,CDC2L5,0%
same,%Inh,CDK11,0%
same,%Inh,CDK2,0%
same,%Inh,CDK3,0%
same,%Inh,CDK4-cyclinD1,0%
same,%Inh,CDK4-cyclinD3,0%
same,%Inh,CDK4,38%
same,%Inh,CDK5,0%
same,%Inh,CDK7,0%
same,%Inh,CDK8,4%
same,%Inh,CDK9,0%
same,%Inh,CDKL1,15%
same,%Inh,CDKL2,0%
same,%Inh,CDKL3,0%
same,%Inh,CDKL5,0%
Cc1nnc(-c2ccc3occ(-c4ccc(C(C)O)cc4)c3c2)o1 (stereo not shown),%Inh,CAMKK1,12%
same,%Inh,CAMKK2,14%
same,%Inh,CASK,4%
same,%Inh,CDC2L1,1%
same,%Inh,CDC2L2,4%
same,%Inh,CDC2L5,22%
same,%Inh,CDK11,0%
same,%Inh,CDK2,5%
same,%Inh,CDK3,4%
same,%Inh,CDK4-cyclinD1,0%
same,%Inh,CDK4-cyclinD3,0%
same,%Inh,CDK4,0%
same,%Inh,CDK5,1%
same,%Inh,CDK7,17%
same,%Inh,CDK8,0%
same,%Inh,CDK9,8%
same,%Inh,CDKL1,52%
same,%Inh,CDKL2,0%
same,%Inh,CDKL3,0%
same,%Inh,CDKL5,25%
O=C(Nc1n[nH]c2cc(-c3cccc(F)c3)ccc12)C1CC1 [SB-735464],%Inh,CAMKK1,18%
same,%Inh,CAMKK2,14%
same,%Inh,CASK,10%
same,%Inh,CDC2L1,2%
same,%Inh,CDC2L2,9%
same,%Inh,CDC2L5,23%
same,%Inh,CDK11,0%
same,%Inh,CDK2,27%
same,%Inh,CDK3,0%
same,%Inh,CDK4-cyclinD1,8%
same,%Inh,CDK4-cyclinD3,7%
same,%Inh,CDK4,44%
same,%Inh,CDK5,3%
same,%Inh,CDK7,0%
same,%Inh,CDK8,0%
same,%Inh,CDK9,0%
same,%Inh,CDKL1,6%
same,%Inh,CDKL2,57%
same,%Inh,CDKL3,28%
same,%Inh,CDKL5,4%
